Laboratory results: PMC4336329 (PLoS ONE, 2015)
In all, about 310,000 compounds went through this assay and about 14,000 (4.5%) showed an effect of 50% or more. The effect is printed as a negative number. The entries come from a sample that favours strong results as a whole.

Each compound was assayed against human ether-à-go-go-related gene (hERG) potassium channel (human, UniProt Q12809) (assay: primary screen, population patch clamp on CHO cells stably expressing hERG; higher = less effect of the substance).
human ether-à-go-go-related gene (hERG) potassium channel, sequence (Q12809 whole entry, looked up): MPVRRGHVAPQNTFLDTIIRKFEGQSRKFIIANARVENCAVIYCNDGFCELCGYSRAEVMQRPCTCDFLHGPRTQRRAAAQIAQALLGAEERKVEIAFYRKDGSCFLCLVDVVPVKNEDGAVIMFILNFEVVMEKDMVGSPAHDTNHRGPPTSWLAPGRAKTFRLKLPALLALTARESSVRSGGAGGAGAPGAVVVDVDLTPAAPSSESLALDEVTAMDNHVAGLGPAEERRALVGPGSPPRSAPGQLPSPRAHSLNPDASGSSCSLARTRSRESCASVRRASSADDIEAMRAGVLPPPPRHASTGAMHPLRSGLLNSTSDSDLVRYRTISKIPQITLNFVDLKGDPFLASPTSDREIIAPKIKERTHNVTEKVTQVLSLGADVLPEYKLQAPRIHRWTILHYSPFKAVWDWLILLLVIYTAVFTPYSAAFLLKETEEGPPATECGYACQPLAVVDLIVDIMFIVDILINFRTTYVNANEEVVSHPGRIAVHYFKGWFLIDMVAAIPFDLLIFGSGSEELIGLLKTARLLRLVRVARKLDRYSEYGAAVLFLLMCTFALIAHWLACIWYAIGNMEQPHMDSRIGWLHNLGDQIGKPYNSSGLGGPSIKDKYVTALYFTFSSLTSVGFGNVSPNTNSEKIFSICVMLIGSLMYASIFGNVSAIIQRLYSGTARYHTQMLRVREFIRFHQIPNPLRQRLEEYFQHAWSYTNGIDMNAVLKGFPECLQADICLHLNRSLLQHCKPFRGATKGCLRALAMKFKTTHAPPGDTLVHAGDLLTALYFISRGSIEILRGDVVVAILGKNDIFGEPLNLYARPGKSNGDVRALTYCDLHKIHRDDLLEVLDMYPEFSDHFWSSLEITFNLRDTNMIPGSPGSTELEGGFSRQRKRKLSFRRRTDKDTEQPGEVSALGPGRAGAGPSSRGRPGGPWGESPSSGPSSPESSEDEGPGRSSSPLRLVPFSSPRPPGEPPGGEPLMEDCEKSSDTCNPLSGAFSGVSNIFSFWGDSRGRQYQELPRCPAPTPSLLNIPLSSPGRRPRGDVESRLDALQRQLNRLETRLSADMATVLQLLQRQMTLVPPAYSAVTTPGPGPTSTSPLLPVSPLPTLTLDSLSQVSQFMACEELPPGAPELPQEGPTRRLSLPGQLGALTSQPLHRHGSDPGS
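Note: peak tail current of the secondary pulse compared with the same well before compound.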

Compound | hERG current change (%, negative = inhibition) at 10uM
COCCNC(=O)c1sc2ncn(CC(=O)Nc3ccc(C)c(Cl)c3)c(=O)c2c1C | 10.5%
COc1ccc(N2CSC3=C(C#N)C(c4ccc(OC)c(OC)c4)CC(=O)N3C2)c(OC)c1 (stereo not drawn) | -47.5%
COc1ccc(N2CCN(C(=O)c3ccccc3)CC2)c([N+](=O)[O-])c1 | -67.7%
Cc1ccc(-c2c[n+](CC(=O)Nc3nc(-c4ccccc4)cs3)c3n2CCC3)cc1.[Cl-] | -54.9%
CN1C2CCC1CC(N(CCc1ccccc1)C(=O)c1ccc(Cl)cc1)C2.Cl (stereo not drawn) | -83.2%
COc1ccc(OCc2cc(C(=O)N3CCN(CC(=O)N(C)C)CC3)no2)c(Cl)c1 | -13.4%
CN1CCN(C2=Nc3ccccc3Oc3ccc(Cl)cc32)CC1.O=C(O)CCC(=O)O | -6.25%
COc1ccc(N2CCN(C(=O)Cc3ccc(C)cc3)CC2)cc1 | -6.07%
C/C=C/c1cc(CN2CCN(c3ccc(OC)cc3)CC2)c(O)c(OC)c1 | -68.7%
COC(=O)c1cccc(N2C(=O)c3ccccc3S2(=O)=O)c1 | -9.36%
CC(Oc1ccc(Cl)cc1Cl)C(=O)NCCC1=CCCCC1 (stereo not drawn) | 4.46%
Cc1cccc(N2CCN(C(=O)c3ccc(Cl)c(S(=O)(=O)NCc4ccco4)c3)CC2)c1C | 4.75%
CCOC(=O)c1c(N)n(Cc2ccco2)c2nc3ccccc3nc12 | -61.9%
CC(C)c1cc(NCC2CCCO2)n2c(nc3ccccc32)c1C#N (stereo not drawn) | -41%
COc1ccc(C)cc1-n1nnnc1SCC(=O)NC1CC1 | 0.673%
O=C(c1ccc(C(F)(F)F)cc1)C1CCCN(C2CCSCC2)C1 (stereo not drawn) | -71.2%
Cc1ccc(Cn2c(=N)c(C(=O)NC3CCCCC3)cc3c(=O)n4ccccc4nc32)cc1 | -65.7%
CCOC(=O)c1c(C)n(C)c2cc(Br)c(C(=O)OC)cc12 | -11.1%
O=C(O)CSc1cc(C(F)(F)F)nc(-c2ccccn2)n1 | 5.55%
Cc1ccc(S(=O)(=O)N2CCCC2C(=O)Nc2nc3ccccc3s2)cc1 (stereo not drawn) | -14.8%
N=c1c(C(=O)NCCc2ccccc2)cc2c(=O)n3ccccc3nc2n1CC1CCCO1 (stereo not drawn) | -90.7%
OCC1(CCCc2ccccc2)CCN(Cc2cnc(N3CCOCC3)s2)CC1 | -58.3%
CCCOc1ccc(N2C(=O)CC(N(CCc3ccc(OC)cc3)C(=O)c3ccccc3)C2=O)cc1 (stereo not drawn) | -10.6%
O=C(CN1CCN(Cc2cccc(F)c2)CC1)NCc1ccccc1 | -10.4%

Compound | hERG current change (%, negative = inhibition) at 10uM
O=C(CCN1C(=O)COc2ccccc21)NCCN1CCN(c2cccc(Cl)c2)CC1 | -56.5%
COc1ccccc1CNC(=O)C1CCN(C(=O)NC2CCCCC2)CC1 | 10.6%
CCC(C)(C)C1CCC2(CC1)NC(=O)N(CC(=O)NCCc1c[nH]c3ccccc13)C2=O (stereo not drawn) | -20.3%
Cc1ccc(CSCc2ccc(C(=O)NC3CC3)o2)cc1 | -5.31%
CN1CCN(c2ccc(S(=O)(=O)N3CCCCC3)cc2NC(=O)Cc2ccccc2F)CC1 | -31%
CC(=O)c1ccc(N(C(=O)c2csnn2)C(C(=O)NC2CCCC2)c2ccccc2)cc1 (stereo not drawn) | -54.9%
COc1cccc(-c2ccc(=O)n(CC(=O)Nc3ccc(C(=O)N4CCCC4)cc3)n2)c1 | -15.4%
O=C(NCCOCCOCCNC(=O)c1ccccc1)c1ccccc1 | 12.7%
CC(=O)c1ccccc1NC(=O)C1CCCN(C(=O)c2ccc(Cl)cc2)C1 (stereo not drawn) | -25.6%
Cc1cc(Cl)ccc1OCCCC(=O)NC1CCN(C)CC1 | -51.2%
CC(C)(C)NC(=O)NCc1ccco1 | 8.48%
CCOc1ccc(N(CC(=O)NCc2ccccc2)S(=O)(=O)c2ccc(C)cc2)cc1 | 4.04%
CCCN1Cc2cccc(C(=O)NCc3ccccc3)c2C1=O | -34.9%
Nc1nc(CSc2ncccn2)nc(Nc2ccccc2)n1 | 1.55%
Cn1cc(C(=O)NC2CCCCC2)c(=O)c2cc(S(=O)(=O)N3CCOCC3)ccc21 | 11.8%
N/C(=N\OC(=O)CCC1CCCC1)c1cccc([N+](=O)[O-])c1 | -70.4%
CCCOc1ccc(N2CC(C(=O)Nc3ccccc3F)CC2=O)cc1 (stereo not drawn) | -3.15%
CN(C)C/C=C/C(O)(c1ccccc1)c1ccccc1 | -61.5%
CCCOc1ccc2oc(=O)c3c(c2c1)CCCN3C(=O)CN1CCCC(C(=O)OCC)C1 (stereo not drawn) | -65.5%
O=C(NC1CCCN(Cc2ccc(Cl)cc2)C1)c1ccoc1 (stereo not drawn) | -50.1%
Cc1ccc(-c2cc[n+](Cc3ccccc3)cc2)cc1.[Cl-] | -5.47%
CC1CC(c2ccccc2)n2nc(N3C(=O)c4ccccc4C3=O)nc2N1 (stereo not drawn) | 12.4%
CN(C)CCOCCOc1ccc(Cl)cc1Br.O=C(O)C(=O)O | -42.6%
CCCCNC(=O)CC1NCCNC1=O (stereo not drawn) | 22%

Compound | hERG current change (%, negative = inhibition) at 10uM
Cc1nnc(SCc2cc(=O)[nH]c(/N=C(\N)Nc3ccccc3Sc3ccccc3)n2)s1 | -11.1%
O=C(NC1CCCC1)C(c1ccncc1)N(Cc1ccccc1)C(=O)c1ccc(-c2ccccc2)[nH]1 (stereo not drawn) | -4.27%
O=S(=O)(NCCOc1ccccc1Cl)c1ccc2oc3ccccc3c2c1 | 3.52%
Cc1ccc(S(=O)(=O)N2CCCC2)cc1C(=O)NCc1ccccn1 | 5.54%
COc1ccc(Nc2nnc(-c3ccc(C)cc3)c3ccccc23)cc1C(=O)N1CCCCC1 | -33.7%
Cc1cccc(C(=O)N2CCN(Cc3nc4sc5c(c4c(=O)[nH]3)CCCC5)CC2)c1 | -58.4%
C=CCOc1ccccc1/C=N/NC(=O)c1ccc(Cl)cc1Cl | -6.98%
CC(NC(=O)C1CCN(C(=O)[C@@H]2Cc3ccccc3CN2C(=O)OC(C)(C)C)CC1)c1ccccc1 (stereo partly drawn) | 14%
CCN(CC)CCCNC(=O)C(C)n1nc(C)c2sc3ccccc3c2c1=O (stereo not drawn) | -19.7%
Cc1oncc1-c1cn2ccccc2n1 | 6.61%
Cc1ccc(S(=O)(=O)NCC2CCC(C(=O)NCCCN3CCOCC3)CC2)cc1 (stereo not drawn) | 10.8%
Cc1ccc(-n2c(SCC(=O)NCc3ccco3)nc3c(sc4ccccc43)c2=O)cc1 | 14.8%
Oc1ccc(-c2nnc(Nc3ccccc3)c3ccccc23)cc1 | -58.9%
COc1ccc(/C=C/C(=O)NCCCN2CCCC2)cc1 | -44.5%
Br.Cc1ccc(N2Cc3ccccc3C2=N)cc1[N+](=O)[O-] | -4.21%
O=C(CN1CCN(Cc2cccc(F)c2)CC1)Nc1ccccc1F | -55.9%
CCn1ncc(CN2CCCC(C(=O)c3cccc(OC(C)C)c3)C2)c1C (stereo not drawn) | -19.8%
COCCNC(=O)COc1ccccc1Cl | 1.56%
CCCCCC(=O)Nc1ccccc1N1CCN(c2ccccc2)CC1 | -0.752%
Cc1nc(SCC(=O)N2CCOCC2)c2c(C)c(C)sc2n1 | 1.76%
CC(C)Oc1cccc(C(=O)Nc2ccc(Br)cc2F)c1 | 7.79%
CC(=O)N1c2ccc(S(=O)(=O)N3CCCC3C(=O)NCc3ccc(Cl)cc3)cc2CC1C (stereo not drawn) | -62.9%
Cc1ccc(N2CC(C(=O)N3CCOCC3)CC2=O)cc1C (stereo not drawn) | 6.52%
CC(C)CNC(=O)C1CCN(S(=O)(=O)c2ccc(-n3cnnn3)cc2)CC1 | -55.3%

Compound | hERG current change (%, negative = inhibition) at 10uM
CN1CCN(CCNC(=O)Cn2c(=O)c3cccn3c3ccc(F)cc32)CC1 | 14.1%
O=C(CC1C(=O)NCCN1CC1CCCCC1)NCc1ccccc1Cl (stereo not drawn) | -5.9%
O=c1c2c3c(sc2nc2n1CCCCC2)C(O)CCC3 (stereo not drawn) | 3.27%
CCCCCCCCCCCCCCCCn1cc[n+](C)c1.[Br-] | -18.4%
O=S(=O)(NCc1cccnc1)c1ccc(Cl)s1 | 6.91%
Cc1cc(OCC(=O)Nc2ccncc2)cc(C)c1Cl | 6.51%
CCCCN(C)C(=O)c1cn(CC)c2nc(C)ccc2c1=O | -3.49%
Cl.O=C(OCCN1CCOCC1)c1ccc(Cl)cc1Cl | -0.913%
CC(NC(=O)Nc1ccccc1)C(c1cccs1)N1CCN(C)CC1 (stereo not drawn) | -17.8%
COCCCNC(=O)[C@H](CSCc1ccccc1)N1Cc2ccccc2C1=O | -14.5%
COCCN(C(=O)CCC(=O)Nc1nccs1)C(C(=O)NC(C)(C)C)c1ccc(C)cc1 (stereo not drawn) | 5.03%
O=C(OCc1ccccc1)C1=NNC2C(=O)N(Cc3ccccc3)C(=O)C12 (stereo not drawn) | 16.2%
O=C(Nc1ccc(-c2nnc(-c3ccccc3)o2)cc1)C1CCCO1 (stereo not drawn) | -13.3%
Cc1ccccc1NC(NC(=O)OCCn1c([N+](=O)[O-])cnc1C)C(Cl)(Cl)Cl (stereo not drawn) | 2.42%
Cc1cc(NCCN2CCOCC2)n2c(nc3ccccc32)c1C#N | -6.09%
COc1ccc(NC(=O)/C(=C\c2ccc(OS(=O)(=O)c3ccc(C)cc3)cc2)NC(=O)c2ccccc2)cc1 | 17.1%
CC1CCN(c2ccccc2NC(=S)NC(=O)c2cccs2)CC1 | -50.2%
CCN(CCNC(=O)C1CCN(S(=O)(=O)CC)CC1)c1ccccc1 | -16.9%
CCN(CC(=O)Nc1ccc(OC)cc1)C(=O)c1cc(-c2cccs2)nn1-c1ccccc1 | -15.4%
Cc1ccc(NC(=O)CCN2CCC(C)CC2)cc1.Cl | 18.6%
CC(c1ccccc1)n1c(CCCO)nc2ccccc21 (stereo not drawn) | -2.26%
